Values joined by “and” are separate entries in the source; they are usually repeats but may differ in a detail not shown here. Identical values can stand only once. About 1,800 (0.62%) of roughly 290,000 compounds were called active. The entries come from a sample that favours actives as a whole. Values without a mark were called inactive. Rule as the data show it: active = inhibition above about 50%; inactive = the rest.
Assay: inhibition of NOD2-driven NF-kB reporter – cell-based, luminescence, uHTS, HEK293 (AID 1566)
Conditions: HEK293 NOD2/NF-kB luciferase reporter, at 4 µM, hits give high values

| SMILES | inhibition |
| --- | --- |
| COc1ccc(S(=O)(=O)N/N=C\c2ccc3c(c2)OCO3)c(OC)c1 | 51.2% (active) |
| COc1ccc(-c2nc3c(c(SCC(=O)N4CCOCC4)n2)Cc2c(CO)cnc(C)c2O3)cc1 | 32% |
| CCN=C1NN=C(c2ccc(C)cc2)CS1 | -71.4% |
| CCOc1ccccc1-c1cc(C(=O)N/N=C/c2ccc(O)c(OC)c2)c2ccccc2n1 | -16.4% |
| O=C(CC1C(=O)NCCN1C(=O)Nc1ccc(Cl)cc1)Nc1ccc(F)cc1 (stereo unspecified) | 8.1% |
| COC(=O)c1ccc2nc(NC(=O)C(C)(C)C)sc2c1 | -3.1% |
| O=C(Nc1cc2ccccc2oc1=O)c1ccccc1 | 18.1% |
| Cc1cccc(C(=O)NC(=S)Nc2ccc3[nH]c(=O)[nH]c3c2)c1 | -10.1% |
| Cc1cc(OCC(=O)Nc2ccncc2)ccc1Cl | 39.6% |
| O=C(Nc1ccc(O)c(C(=O)O)c1)Oc1ccccc1 | 8.6% |
| O=C(NC1CCCCCCC1)c1cc(F)c(F)cc1Cl | -57.3% |
| CCOC(=O)CSc1nc2sc3c(c2c(=O)[nH]1)CCCC3 | 8.9% |
| O=C(O)CSc1nc2ccccc2s1 | 0.2% and -11.4% |
| O=C(O)Cc1sc(NCCc2ccccc2)nc1-c1ccc(F)cc1 | -6.1% |
| COC(=O)CCn1nnc(-c2ccc(C)cc2)n1 | -23.2% |
| Cc1ccccc1N/N=C/c1sc(=O)n(Cc2cccc(C(=O)O)c2)c1Cl | 51.6% (active) |
| Cc1ccc(NC(=O)CSc2ccc3c(c2)OCCO3)c(O)c1 | 54.3% (active) |
| O=c1sc2ccccc2c(N2CCOCC2)c1[N+](=O)[O-] | 8.4% |
| Cc1ccccc1NC(=O)c1sc2nc(N3CCOCC3)c3c(c2c1N)CCCC3 | 23.1% |
| Cc1ccc(C(=O)N/N=C\c2ccc([N+](=O)[O-])o2)cn1 | 36% |
| CC(Oc1cc(C(F)(F)F)cc(C(F)(F)F)c1)C(=O)NC(N)=O (stereo unspecified) | 11.1% |
| CCN(CC)S(=O)(=O)c1ccc(/C(O)=C2/C(=O)C(=O)N(CCOC)C2c2ccccc2)cc1 (stereo unspecified) | 8.8% |
| COc1ccc(OC)c(NC(=O)C2CC(=O)N(c3ccccc3)C2)c1 (stereo unspecified) | -11.1% |
| CC[n+]1c(/C=C/c2ccc(N(C)C)cc2)ccc2ccccc21 | 17.2% |
| Cc1nc2sccn2c(=O)c1S(=O)(=O)Nc1ccc(N2CCOCC2)c(Cl)c1 | 33.7% |
| CCOC(=O)N1CCN(C(=O)c2ccc(Cn3c(=S)[nH]c4cc(OCC)c(OCC)cc4c3=O)cc2)CC1 | 43.9% |
